Here are results for two molecules from ChEMBL document CHEMBL1961873, “Compounds: GSK PKIS; Assays: Nanosyn kinase panel” (2012).

For test [1], the target named is Protein kinase C gamma type (Homo sapiens) (UniProt P05129). The note with it: at 1 µM.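 Also: each value is an averaged percent inhibition of the enzyme.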
In test [2] the target is T1, Protein kinase C iota type (Homo sapiens) (UniProt P41743).
T1 sequence (whole entry): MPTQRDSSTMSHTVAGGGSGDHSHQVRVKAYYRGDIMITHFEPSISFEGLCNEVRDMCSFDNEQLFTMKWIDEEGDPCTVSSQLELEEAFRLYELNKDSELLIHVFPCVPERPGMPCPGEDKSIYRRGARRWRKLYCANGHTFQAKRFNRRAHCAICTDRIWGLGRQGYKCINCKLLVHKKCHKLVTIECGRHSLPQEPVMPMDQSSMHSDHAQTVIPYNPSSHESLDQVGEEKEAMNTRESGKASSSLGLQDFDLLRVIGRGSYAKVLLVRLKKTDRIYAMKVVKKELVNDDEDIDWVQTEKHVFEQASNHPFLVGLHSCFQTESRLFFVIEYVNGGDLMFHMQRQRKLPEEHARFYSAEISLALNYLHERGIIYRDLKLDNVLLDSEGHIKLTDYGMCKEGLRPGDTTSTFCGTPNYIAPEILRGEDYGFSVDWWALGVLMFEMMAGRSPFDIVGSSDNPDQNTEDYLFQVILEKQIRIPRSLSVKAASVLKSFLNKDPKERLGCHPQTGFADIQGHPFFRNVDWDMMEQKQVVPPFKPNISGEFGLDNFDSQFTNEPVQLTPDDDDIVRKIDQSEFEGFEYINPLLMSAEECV
The conditions noted are these: at 0.1 µM.

Test [3] concerns the target T1, Protein kinase C iota type (Homo sapiens). The note with it: at 1 µM.
Test [4] addresses Protein kinase C theta type (Homo sapiens) (UniProt Q04759). The note with it: at 0.1 µM.
For test [5] the target is unchanged. The note with it: at 1 µM.
In test [6] the target is Protein kinase C beta type (Homo sapiens) (UniProt P05771). The note with it: at 0.1 µM.
The target is the same in test [7]. The note with it: at 1 µM.
Test [8] has as its target T2, Serine/threonine-protein kinase D1 (Homo sapiens) (UniProt Q15139).
T2 sequence (whole entry): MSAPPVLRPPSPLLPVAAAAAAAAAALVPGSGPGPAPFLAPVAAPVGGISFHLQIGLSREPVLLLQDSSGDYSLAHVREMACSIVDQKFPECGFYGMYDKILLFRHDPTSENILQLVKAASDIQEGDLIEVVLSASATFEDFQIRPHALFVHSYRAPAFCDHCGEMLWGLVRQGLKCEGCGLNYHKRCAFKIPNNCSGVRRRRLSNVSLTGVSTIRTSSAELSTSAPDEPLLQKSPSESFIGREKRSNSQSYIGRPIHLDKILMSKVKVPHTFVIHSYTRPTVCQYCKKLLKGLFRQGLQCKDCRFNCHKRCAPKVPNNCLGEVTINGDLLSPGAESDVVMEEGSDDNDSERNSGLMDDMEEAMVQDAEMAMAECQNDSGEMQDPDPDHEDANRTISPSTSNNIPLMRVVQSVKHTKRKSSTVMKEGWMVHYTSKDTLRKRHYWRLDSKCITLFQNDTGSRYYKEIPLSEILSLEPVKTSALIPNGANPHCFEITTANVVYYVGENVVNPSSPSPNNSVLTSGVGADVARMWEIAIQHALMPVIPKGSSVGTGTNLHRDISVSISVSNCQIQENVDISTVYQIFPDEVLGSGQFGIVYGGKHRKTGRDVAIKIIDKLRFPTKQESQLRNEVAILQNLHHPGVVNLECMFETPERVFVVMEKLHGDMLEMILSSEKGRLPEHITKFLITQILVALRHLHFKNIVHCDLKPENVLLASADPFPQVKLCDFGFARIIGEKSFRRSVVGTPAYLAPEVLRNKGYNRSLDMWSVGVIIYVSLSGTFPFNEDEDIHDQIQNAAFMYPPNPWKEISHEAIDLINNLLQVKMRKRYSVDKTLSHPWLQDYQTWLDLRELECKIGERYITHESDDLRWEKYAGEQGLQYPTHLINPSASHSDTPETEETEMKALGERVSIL
The note with it: at 0.1 µM.

Test [9] has as its target T2, Serine/threonine-protein kinase D1 (Homo sapiens). The conditions noted are these: at 1 µM.
The target in test [10] is T3, Serine/threonine-protein kinase D2 (Homo sapiens) (UniProt Q9BZL6).
T3 sequence (whole entry): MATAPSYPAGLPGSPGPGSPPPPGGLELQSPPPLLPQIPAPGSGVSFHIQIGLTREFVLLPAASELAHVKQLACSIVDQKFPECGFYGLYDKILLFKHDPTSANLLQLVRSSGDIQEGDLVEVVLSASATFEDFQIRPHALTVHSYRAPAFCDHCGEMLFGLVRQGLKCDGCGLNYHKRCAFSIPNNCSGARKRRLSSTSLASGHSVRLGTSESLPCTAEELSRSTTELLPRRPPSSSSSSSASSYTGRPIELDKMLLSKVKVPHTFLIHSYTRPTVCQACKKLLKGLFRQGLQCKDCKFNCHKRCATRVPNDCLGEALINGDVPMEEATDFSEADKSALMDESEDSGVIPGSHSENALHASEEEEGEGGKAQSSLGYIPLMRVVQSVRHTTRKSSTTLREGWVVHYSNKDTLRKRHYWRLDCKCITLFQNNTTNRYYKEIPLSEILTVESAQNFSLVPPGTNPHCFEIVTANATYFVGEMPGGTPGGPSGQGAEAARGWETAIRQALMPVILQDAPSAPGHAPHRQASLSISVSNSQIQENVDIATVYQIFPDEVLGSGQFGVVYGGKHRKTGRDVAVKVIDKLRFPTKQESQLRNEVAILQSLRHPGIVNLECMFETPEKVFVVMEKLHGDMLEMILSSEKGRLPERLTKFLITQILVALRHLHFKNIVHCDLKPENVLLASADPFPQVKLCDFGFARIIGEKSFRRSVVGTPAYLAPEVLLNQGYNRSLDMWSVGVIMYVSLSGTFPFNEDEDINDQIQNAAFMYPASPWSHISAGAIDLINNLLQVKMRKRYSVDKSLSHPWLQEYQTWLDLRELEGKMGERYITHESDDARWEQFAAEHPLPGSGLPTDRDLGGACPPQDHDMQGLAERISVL
The note with it: at 0.1 µM.

Test [11] addresses T3, Serine/threonine-protein kinase D2 (Homo sapiens). The note with it: at 1 µM.
The target in test [12] is T4, Serine/threonine-protein kinase D3 (Homo sapiens) (UniProt O94806).
T4 sequence (whole entry): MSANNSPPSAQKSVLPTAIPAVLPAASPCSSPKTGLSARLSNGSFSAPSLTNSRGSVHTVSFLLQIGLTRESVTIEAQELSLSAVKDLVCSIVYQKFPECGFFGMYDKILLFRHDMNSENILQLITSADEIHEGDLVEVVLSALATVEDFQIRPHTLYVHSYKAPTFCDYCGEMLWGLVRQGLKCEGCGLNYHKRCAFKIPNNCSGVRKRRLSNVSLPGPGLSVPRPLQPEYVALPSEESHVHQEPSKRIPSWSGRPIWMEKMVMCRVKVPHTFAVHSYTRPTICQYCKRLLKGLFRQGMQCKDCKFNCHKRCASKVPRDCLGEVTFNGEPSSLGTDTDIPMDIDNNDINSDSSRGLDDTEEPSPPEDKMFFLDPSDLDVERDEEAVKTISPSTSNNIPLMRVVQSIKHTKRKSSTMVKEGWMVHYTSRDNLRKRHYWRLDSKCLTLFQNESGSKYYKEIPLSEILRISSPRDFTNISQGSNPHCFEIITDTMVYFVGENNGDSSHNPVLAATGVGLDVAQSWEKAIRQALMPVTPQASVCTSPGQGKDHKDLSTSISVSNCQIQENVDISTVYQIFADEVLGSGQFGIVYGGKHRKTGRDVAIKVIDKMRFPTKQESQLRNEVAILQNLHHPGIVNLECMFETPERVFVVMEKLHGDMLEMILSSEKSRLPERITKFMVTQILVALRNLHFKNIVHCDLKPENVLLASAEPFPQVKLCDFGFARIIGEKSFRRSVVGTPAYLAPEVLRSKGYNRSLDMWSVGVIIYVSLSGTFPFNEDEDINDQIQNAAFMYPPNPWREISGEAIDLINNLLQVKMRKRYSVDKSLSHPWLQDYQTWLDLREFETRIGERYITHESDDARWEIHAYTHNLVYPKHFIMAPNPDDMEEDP
The note with it: at 0.1 µM.

Test [13] addresses T4, Serine/threonine-protein kinase D3 (Homo sapiens). The conditions noted are these: at 1 µM.
Test [14] has as its target T5, cGMP-dependent protein kinase 1 (Homo sapiens) (UniProt Q13976).
T5 sequence (whole entry): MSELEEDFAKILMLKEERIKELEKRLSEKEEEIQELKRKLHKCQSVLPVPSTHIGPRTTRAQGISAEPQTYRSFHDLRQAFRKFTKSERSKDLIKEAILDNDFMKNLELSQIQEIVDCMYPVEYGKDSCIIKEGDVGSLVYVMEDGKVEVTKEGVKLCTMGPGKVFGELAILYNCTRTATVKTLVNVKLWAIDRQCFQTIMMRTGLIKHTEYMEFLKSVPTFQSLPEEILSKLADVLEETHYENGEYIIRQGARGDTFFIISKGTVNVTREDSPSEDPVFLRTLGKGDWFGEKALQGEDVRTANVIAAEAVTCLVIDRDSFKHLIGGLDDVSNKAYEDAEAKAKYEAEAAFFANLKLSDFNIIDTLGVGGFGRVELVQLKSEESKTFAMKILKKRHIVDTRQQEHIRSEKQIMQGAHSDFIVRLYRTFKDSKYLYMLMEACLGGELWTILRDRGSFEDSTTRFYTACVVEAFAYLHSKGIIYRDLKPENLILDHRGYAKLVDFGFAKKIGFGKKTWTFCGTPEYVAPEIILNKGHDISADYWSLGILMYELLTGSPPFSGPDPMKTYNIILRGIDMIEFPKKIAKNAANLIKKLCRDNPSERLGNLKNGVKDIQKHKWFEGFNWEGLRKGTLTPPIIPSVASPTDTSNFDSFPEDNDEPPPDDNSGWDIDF
The conditions noted are these: at 0.1 µM.

In test [15] the target is T5, cGMP-dependent protein kinase 1 (Homo sapiens). The conditions noted are these: at 1 µM.
In test [16] the target is T6, cGMP-dependent protein kinase 2 (Homo sapiens) (UniProt Q13237).
T6 sequence (whole entry): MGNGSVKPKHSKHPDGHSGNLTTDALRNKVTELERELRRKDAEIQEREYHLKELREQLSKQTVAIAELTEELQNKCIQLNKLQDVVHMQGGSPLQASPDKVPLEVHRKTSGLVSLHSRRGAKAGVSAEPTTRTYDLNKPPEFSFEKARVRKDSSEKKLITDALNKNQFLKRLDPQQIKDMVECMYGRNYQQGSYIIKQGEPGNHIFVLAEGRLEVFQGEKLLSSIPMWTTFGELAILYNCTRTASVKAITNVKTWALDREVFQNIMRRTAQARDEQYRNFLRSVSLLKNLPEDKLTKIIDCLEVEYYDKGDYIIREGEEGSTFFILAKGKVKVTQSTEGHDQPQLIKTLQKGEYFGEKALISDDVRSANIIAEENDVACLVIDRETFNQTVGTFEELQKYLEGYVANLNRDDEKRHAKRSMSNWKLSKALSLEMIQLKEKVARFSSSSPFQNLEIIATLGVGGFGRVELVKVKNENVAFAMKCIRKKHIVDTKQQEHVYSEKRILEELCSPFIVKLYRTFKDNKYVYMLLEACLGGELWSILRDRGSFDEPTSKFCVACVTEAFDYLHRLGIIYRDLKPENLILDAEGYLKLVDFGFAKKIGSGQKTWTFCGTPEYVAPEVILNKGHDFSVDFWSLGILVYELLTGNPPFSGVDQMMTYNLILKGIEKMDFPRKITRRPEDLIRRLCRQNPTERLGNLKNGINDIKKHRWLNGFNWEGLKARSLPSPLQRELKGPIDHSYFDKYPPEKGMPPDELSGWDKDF
The conditions noted are these: at 0.1 µM.

For test [17], the target named is T6, cGMP-dependent protein kinase 2 (Homo sapiens). The conditions noted are these: at 1 µM.
The target of test [18] is T7, cAMP-dependent protein kinase catalytic subunit PRKX (Homo sapiens) (UniProt P51817).
T7 sequence (whole entry): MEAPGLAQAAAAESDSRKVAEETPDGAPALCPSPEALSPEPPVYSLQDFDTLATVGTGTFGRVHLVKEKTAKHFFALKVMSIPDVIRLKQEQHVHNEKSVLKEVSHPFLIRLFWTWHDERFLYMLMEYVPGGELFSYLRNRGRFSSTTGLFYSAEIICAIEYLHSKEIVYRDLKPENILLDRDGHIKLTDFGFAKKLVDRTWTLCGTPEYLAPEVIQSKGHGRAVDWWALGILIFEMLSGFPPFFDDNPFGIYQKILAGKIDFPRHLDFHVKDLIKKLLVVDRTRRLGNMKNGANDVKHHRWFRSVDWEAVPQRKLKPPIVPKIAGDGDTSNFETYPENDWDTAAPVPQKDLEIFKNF
The conditions noted are these: at 0.1 µM.

Test [19] concerns the target T7, cAMP-dependent protein kinase catalytic subunit PRKX (Homo sapiens). The conditions noted are these: at 1 µM.
Test [20] concerns the target Rho-associated protein kinase 1 (Homo sapiens) (UniProt Q13464). The conditions noted are these: at 0.1 µM.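 Also: values are mean percent inhibition of ROCK1.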

Protein kinase C beta type (Homo sapiens), sequence (P05771 2-671 limits assumed): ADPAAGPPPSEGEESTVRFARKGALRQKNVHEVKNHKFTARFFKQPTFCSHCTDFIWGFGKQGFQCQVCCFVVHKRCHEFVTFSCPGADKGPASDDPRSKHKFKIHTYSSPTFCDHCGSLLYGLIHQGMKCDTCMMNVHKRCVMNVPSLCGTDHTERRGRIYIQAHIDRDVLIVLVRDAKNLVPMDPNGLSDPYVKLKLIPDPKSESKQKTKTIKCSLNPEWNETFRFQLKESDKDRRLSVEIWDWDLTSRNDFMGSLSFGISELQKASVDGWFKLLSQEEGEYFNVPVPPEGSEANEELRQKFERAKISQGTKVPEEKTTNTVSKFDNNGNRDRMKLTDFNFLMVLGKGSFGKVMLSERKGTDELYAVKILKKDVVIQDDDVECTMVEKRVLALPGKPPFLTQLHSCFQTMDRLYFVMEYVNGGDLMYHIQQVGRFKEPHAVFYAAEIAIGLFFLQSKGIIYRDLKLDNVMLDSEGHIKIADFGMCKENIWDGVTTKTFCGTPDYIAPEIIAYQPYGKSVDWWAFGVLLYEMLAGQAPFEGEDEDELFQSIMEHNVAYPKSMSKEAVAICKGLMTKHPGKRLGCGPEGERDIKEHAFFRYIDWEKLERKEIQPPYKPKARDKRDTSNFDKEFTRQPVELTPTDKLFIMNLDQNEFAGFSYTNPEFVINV
Protein kinase C theta type (Homo sapiens), sequence (Q04759 whole entry, looked up): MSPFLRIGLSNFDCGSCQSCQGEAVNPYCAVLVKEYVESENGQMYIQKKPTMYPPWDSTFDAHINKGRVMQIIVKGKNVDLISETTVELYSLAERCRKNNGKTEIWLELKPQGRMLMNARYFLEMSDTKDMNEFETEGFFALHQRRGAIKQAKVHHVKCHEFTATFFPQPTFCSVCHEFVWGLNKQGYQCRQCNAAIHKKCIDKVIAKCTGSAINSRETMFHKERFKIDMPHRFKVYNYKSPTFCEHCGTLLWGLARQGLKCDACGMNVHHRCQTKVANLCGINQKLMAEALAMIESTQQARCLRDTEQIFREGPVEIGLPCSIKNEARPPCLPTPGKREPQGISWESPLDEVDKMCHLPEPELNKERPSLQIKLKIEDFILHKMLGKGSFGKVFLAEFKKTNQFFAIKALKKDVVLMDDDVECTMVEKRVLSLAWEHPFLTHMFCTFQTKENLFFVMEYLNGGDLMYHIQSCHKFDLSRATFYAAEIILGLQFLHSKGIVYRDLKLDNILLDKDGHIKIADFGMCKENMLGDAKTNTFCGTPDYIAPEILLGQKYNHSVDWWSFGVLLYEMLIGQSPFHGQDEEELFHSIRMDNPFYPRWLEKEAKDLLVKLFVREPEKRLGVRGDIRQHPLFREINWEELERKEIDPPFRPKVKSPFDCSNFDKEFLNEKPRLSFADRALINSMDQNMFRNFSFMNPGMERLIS
Rho-associated protein kinase 1 (Homo sapiens), sequence (Q13464 2-1354 limits assumed): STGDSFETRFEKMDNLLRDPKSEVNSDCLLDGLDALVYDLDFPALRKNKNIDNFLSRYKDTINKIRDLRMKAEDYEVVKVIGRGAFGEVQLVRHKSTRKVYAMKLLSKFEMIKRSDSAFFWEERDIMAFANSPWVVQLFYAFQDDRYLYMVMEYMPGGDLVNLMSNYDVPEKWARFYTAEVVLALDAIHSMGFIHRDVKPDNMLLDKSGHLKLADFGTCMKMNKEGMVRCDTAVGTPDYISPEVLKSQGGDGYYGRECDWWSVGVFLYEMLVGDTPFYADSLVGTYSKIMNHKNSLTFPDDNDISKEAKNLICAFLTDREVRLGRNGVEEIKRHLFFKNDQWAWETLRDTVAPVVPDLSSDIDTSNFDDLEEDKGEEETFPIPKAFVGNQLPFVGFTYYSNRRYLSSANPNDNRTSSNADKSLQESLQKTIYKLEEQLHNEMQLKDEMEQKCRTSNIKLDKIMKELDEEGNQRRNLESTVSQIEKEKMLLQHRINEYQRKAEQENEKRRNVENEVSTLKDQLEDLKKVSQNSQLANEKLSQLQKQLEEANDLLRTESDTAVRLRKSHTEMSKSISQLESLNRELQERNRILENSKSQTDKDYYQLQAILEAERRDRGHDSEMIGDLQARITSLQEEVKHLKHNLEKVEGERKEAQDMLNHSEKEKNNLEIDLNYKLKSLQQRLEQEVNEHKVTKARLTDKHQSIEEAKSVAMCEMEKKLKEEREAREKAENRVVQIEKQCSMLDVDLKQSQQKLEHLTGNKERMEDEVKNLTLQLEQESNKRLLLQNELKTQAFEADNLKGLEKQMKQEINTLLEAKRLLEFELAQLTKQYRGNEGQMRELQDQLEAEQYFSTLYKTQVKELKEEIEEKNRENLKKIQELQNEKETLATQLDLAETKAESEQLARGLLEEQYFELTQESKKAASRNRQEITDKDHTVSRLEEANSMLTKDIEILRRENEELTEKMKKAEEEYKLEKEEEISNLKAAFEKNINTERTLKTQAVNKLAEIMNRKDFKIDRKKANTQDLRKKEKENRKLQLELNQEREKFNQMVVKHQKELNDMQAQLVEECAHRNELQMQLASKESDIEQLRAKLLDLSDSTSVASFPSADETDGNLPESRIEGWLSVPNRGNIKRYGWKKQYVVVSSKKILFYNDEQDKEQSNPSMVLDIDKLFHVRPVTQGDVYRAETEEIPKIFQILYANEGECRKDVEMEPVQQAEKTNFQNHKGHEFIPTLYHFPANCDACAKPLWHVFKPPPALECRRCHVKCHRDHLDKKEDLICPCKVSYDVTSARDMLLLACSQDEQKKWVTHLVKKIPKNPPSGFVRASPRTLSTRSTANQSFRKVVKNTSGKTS

By inhibition is commonly meant the relative decrease from the control value, in per cent. As for `CCc1cccc(CC)c1/C=C/c1cncc(C(=O)NC)c1`, the inhibition in [1] was 2.81%; in test [2] it was 2.1%; in test [3], 3.47%; in [4], 1.41%; in [5] it was -0.25%; in test [6], 0.14%. For the same molecule, the inhibition in [7] is -0.35%; in test [8] it was 2.52%; in test [9] it was 6.44%; in test [10], 3.28%; in [11] it was 7.18%; in test [12], 3.3%. Further, the inhibition in test [13] was 7.02%; in test [14], 2.74%; in test [15], 2.71%; in test [16] it was 1.38%; in [17] it was 1.83%; in test [18], 3.9%. Further, the values for the inhibition in test [19] and in test [20] were -1.34% and 0.87%, respectively.

Regarding `Clc1ccc(CNc2nccc(-c3cnn4ncccc34)n2)cc1`, the inhibition in [1] is 4.31%; in [2], -0.38%; in [3], -1.34%; in test [4] it was 1.01%; in test [5], 1.73%; in test [6], 0.21%. The inhibition came out at 0.83% in test [7]; 1.24% in [8]; 4.11% in test [9]; 1.12% in [10]; 5.34% in test [11]; 0.83% in test [12]. Moreover, the inhibition is 3.93% in [13]; 2.07% in test [14]; 6.09% in test [15]; -0.17% in test [16]; 3.68% in [17]; 0.56% in [18]. The inhibition was 1.41% in test [19] and 0.21% in test [20].
